Compound activity (PubChem BioAssay)
Peg3 prom inh = inhibitors of Peg3 promoter; HeLa PEG-Prom luciferase reporter, luminescence, overnight; inhibition, % at 20 µM; 360,000 tested, 1.7% active; AID 588405;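 active = inhibition of at least 50% at 20 µM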
KKLEB cytotox = counter-screen for CF NF-kB inhibitors: cytotoxicity; AID 602141; 360,000 tested, 0.36% active; KKLEB CF airway cells viability, ATPlite luminescence, overnight; hits give low values; cells stimulated with P. aeruginosa culture filtrate; activity change (cytotoxicity), % at 5 µM;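 active = corrected activity change at or below -50% at 5 µM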
HIF-2a block = HIF-2a inhibition. 360,000 tested, 0.72% active. 786-0 RCC cells HIF-2a reporter, luciferase luminescence, overnight. inhibition, % at 18.8 µM. AID 624352;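 active = inhibition of the luminescence signal of 40% or more relative to plate controls, in a single-dose primary screen at 18.75 µM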
TROY signal inh = blocks TROY-dependent signaling in reporter cells. inhibition, % at 10 µM. 360,000 tested, 0.98% active. Q293 LMP1-TROYcd NF-kB luciferase reporter, 4 h. AID 1347056;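 active = compounds whose plate-normalised and pattern-corrected inhibition of the luciferase reporter signal at the single screening dose is 50% or more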
TWEAK-Fn14 inh = inhibitors of TWEAK-Fn14 interaction signaling; AID 1159606; 360,000 tested, 2% active; TWEAK-stimulated Fn14 reporter cells, luciferase luminescence, 8 h; inhibition, % at 10 µM; in the data active = inhibition above about 50%
CF NFkB block = blocks PAF-induced NF-kB reporter in cystic fibrosis cells; KKLEB NF-kB-GFP reporter, GFP fluorescence overnight; inhibition, % at 5 µM; 360,000 tested, 0.86% active; AID 588850;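 active = at least 50% inhibition at 5 µM, scaled per plate between neutral and stimulator controls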;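 note: PAF is a Pseudomonas aeruginosa culture filtrate used as stimulus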
Large screens that a line does not name were inactive. Hits are enriched below; roughly 4% of the tested compounds scored in any of these assays.

CC(C)C(CCNCc1ccccn1)c1ccc(Cl)cc1 (stereo not drawn)	none
NC1=C(Cl)C(=O)c2ccc(S(N)(=O)=O)cc2C1=O	Peg3 prom inh 110, KKLEB cytotox -95, HIF-2a block 97, TROY signal inh 86, TWEAK-Fn14 inh 108, CF NFkB block 89
Cn1c(N)c(C(=O)CSc2nn(-c3ccccc3)c(=S)s2)c(=O)n(C)c1=O	TROY signal inh 58.2, TWEAK-Fn14 inh 54.1
CN1CCN(c2ccc(NC(=S)NC(=O)c3cccc4ccccc34)cc2)CC1	Peg3 prom inh 69
CN(C)CCNC(=O)c1cccc(-c2cnc3c(NC=O)cc(-c4cccs4)cn23)c1	Peg3 prom inh 52.9
Cc1nn(C2CCS(=O)(=O)C2)c(Cl)c1/C=C/C(=O)OCC(=O)c1cc(C)n(-c2ccc(F)cc2)c1C (stereo not drawn)	TWEAK-Fn14 inh 59
C=CCNC(=S)N/N=C(\C)c1ccccn1	Peg3 prom inh 74.7, TWEAK-Fn14 inh 108.4
Cc1ccc(C(=O)/C=C/c2ccc(F)cc2)o1	none
O=C(c1cnc(Cc2c[nH]c3ccccc23)c(I)c1)N1CCCCC1	none
COc1ccc(CN2CCNC(=O)C2CC(=O)NC2CCCC2)c(OC)c1 (stereo not drawn)	none
COC(=O)c1ccccc1NC1=C/C(=N\S(=O)(=O)c2ccc(C(=O)O)cc2)c2ccccc2C1=O	Peg3 prom inh 105, KKLEB cytotox -62, TWEAK-Fn14 inh 94, CF NFkB block 97
COc1ccc(-c2csc(/C(C#N)=C\c3ccc(OC)c([N+](=O)[O-])c3)n2)cc1	none
COc1ccc(NS(=O)(=O)c2ccc3oc(SCc4ccc(F)cc4)nc3c2)cc1	TROY signal inh 51
O=C(CNC(=O)c1ccccc1F)c1ccccc1	TWEAK-Fn14 inh 62
COc1cc(C(=O)N/C(=C\c2cn(C)c3ccccc23)C(=O)NCCN2CCOCC2)cc(OC)c1OC	none
COc1ccc2oc(=O)c(-c3csc(Nc4ccc(O)cc4)n3)cc2c1	TWEAK-Fn14 inh 68
CN(C)Cc1c(-c2ccc(Cl)cc2)nc2ccccn12	none
CC(C)(C)OC(=O)N1CCCC(C(=O)Nc2cccc(C(=O)N3CCOCC3)c2)C1 (stereo not drawn)	none
C[C@H]1C[C@H]2[C@@H]3CCC4=CC(=O)C=C[C@]4(C)[C@@]3(F)[C@@H](O)C[C@]2(C)[C@@]1(O)C(=O)CO	CF NFkB block 68
CCOC(=O)N(C)C[C@@H]1OCc2cnnn2CCCC(=O)N([C@H](C)CO)C[C@H]1C	none
CC(=O)Nc1ccccc1C	none
CSc1ccc(CN2CCC(N3CCC(C(=O)NC4CC4)CC3)CC2)cc1	none
COc1cc(OC)cc(C(=O)Nc2nnc(NC(=S)Nc3ccccc3)s2)c1	CF NFkB block 65.2
COc1ccc(/C=C/C(=O)NCC(=O)N=Nc2c(O)[nH]c3ccc([N+](=O)[O-])cc23)cc1	CF NFkB block 78.4
C=C(C)CN(CC)c1nc(N)c2c(N)nc3c(c2c1C#N)CC(=O)N3C12CC3CC(CC(C3)C1)C2	none
CN(C)c1ccc(N=C/C=C2/N(C)c3ccccc3C2(C)C)cc1	TWEAK-Fn14 inh 60.7
CCOC(=O)CSc1nc2c(c(=O)[nH]1)C(C)(CC)Cc1ccccc1-2 (stereo not drawn)	none
CN(CC(=O)Nc1ccccc1Br)C(=O)COc1ccc2ccccc2c1	none
COc1ccc(Nc2ncnc3ccc(Br)cc23)cc1OC	none
N#Cc1c(-c2ccccc2)nc(-c2ccccc2)nc1N1CCOCC1	TWEAK-Fn14 inh 79 (no result: TROY signal inh)
CCCCN(CC)CCNC(=O)c1ccc2c(Cl)c3c(nc2c1)CCC3	none
COc1ccc(-c2nn(-c3ccccc3)cc2/C=C2/SC(=S)N(CCC(=O)O)C2=O)c(C)c1	TROY signal inh 61.0
CCC1(c2ccccc2)SC(=O)NC1=O (stereo not drawn)	none
Cn1c(=O)[nH]c2nnc(-c3ccc(Cl)c(Cl)c3)nc2c1=O	TWEAK-Fn14 inh 57
CCN(CCCNC(=O)CCn1c(=S)[nH]c2cc3c(cc2c1=O)OCO3)c1cccc(C)c1	none
Cc1sc2nc(SCC(=O)Nc3cccc(C(=O)O)c3)[nH]c(=O)c2c1C	none
COc1cccc(CNCCc2c[nH]c3ccccc23)c1OCc1ccccc1	Peg3 prom inh 105
Cc1ccc(C(=O)Nc2nc3ccccc3s2)s1	TWEAK-Fn14 inh 69
